The record followed here is PubChem BioAssay (NCI).

What all share (test): NCI-60 one-dose screen, 48 h (100 = growth as untreated, 0 = no growth, -100 = all killed)
One experiment concerns SK-MEL-2 melanoma. To be noted: 10 µM unless noted.
The next experiment concerns EKVX NSCLC. To be noted: 10 µM unless noted.
The next experiment concerns SN12C renal. The conditions noted are these: 10 µM unless noted.
In a further experiment the test system is UO-31 renal. The conditions noted are these: 10 µM unless noted.
The next experiment concerns TK-10 renal. The conditions noted are these: 10 µM unless noted.
Another experiment deals with ACHN renal. The conditions noted are these: 10 µM unless noted.
The subject of the next experiment is CAKI-1 renal. The conditions noted are these: 10 µM unless noted.
The subject of the next experiment is CCRF-CEM leukemia. The conditions noted are these: 10 µM unless noted.
The subject of another experiment is MOLT-4 leukemia. The conditions noted are these: 10 µM unless noted.
The subject of a further experiment is SR leukemia. The conditions noted are these: 10 µM unless noted.
Another experiment relates to RPMI-8226 leukemia. To be noted: 10 µM.
In a further experiment the test system is OVCAR-8 ovarian. The conditions noted are these: 10 µM unless noted.
Another experiment concerns OVCAR-5 ovarian. To be noted: 10 µM unless noted.
The test system of the next experiment is OVCAR-4 ovarian. The conditions noted are these: 10 µM unless noted.
A further experiment concerns IGROV1 ovarian. The conditions noted are these: 10 µM unless noted.
The test system of a further experiment is OVCAR-3 ovarian. To be noted: 10 µM unless noted.
Another experiment has as its system HS 578T breast. To be noted: 10 µM unless noted.
A further experiment deals with NCI/ADR-RES ovarian. The conditions noted are these: 10 µM unless noted.
The next experiment deals with SK-OV-3 ovarian. To be noted: 10 µM.
The test system of the next experiment is A498 renal. To be noted: 10 µM unless noted.

About 83,000 compounds went through this panel and 20% of them were active in at least one assay; those are over-represented in the sample as a whole.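 Negative percent growth values reflect cell death: -40 means 40% of the cells present at the start died, and -100 means all died.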 Values without a mark were called inactive. The source made the active and inactive calls. How the source made its calls: active means growth percent below 10; inactive means the rest.

Regarding `CCN1CCN(c2nc3ccccc3c3c(=O)c4cc(F)ccc4sc23)CC1`, the growth is 98.8% in the experiment on SK-MEL-2 melanoma; 82.8% in the experiment with EKVX NSCLC; 80.7% in the experiment with SN12C renal; 44% in the experiment with UO-31 renal; 85.2% in the experiment on TK-10 renal; 59.4% with ACHN renal. Further, the growth with CAKI-1 renal is 67.9%; with CCRF-CEM leukemia, 68.5%; with MOLT-4 leukemia it was 27.9%; in the experiment with SR leukemia it was 0.85% (active); in the experiment with RPMI-8226 leukemia, 65.5%; in the experiment with OVCAR-8 ovarian, 71%. For the same compound, the growth with OVCAR-5 ovarian is 79.8%; in the experiment with OVCAR-4 ovarian it was 63%; in the experiment with IGROV1 ovarian, 57%; with OVCAR-3 ovarian, 71%; in the experiment with HS 578T breast, 62.1%; in the experiment on NCI/ADR-RES ovarian it was 78.3%.
`Cc1ccc(C)c2c1sc1nc3nc4sc5ccccc5n4c(=N)c3c(=O)n12`: the growth in the experiment with SK-MEL-2 melanoma is 121%; in the experiment with EKVX NSCLC, 95.7%; in the experiment with SN12C renal, 105%; in the experiment with UO-31 renal it was 78.1%; with TK-10 renal, 162%; with ACHN renal, 99.1%. Besides, the growth in the experiment with CAKI-1 renal is 106%; with CCRF-CEM leukemia it was 81.1%; in the experiment with MOLT-4 leukemia, 104%; with SR leukemia it was 78.5%; in the experiment on RPMI-8226 leukemia, 89.4%; in the experiment with OVCAR-8 ovarian it was 116%. Also, the growth in the experiment with OVCAR-5 ovarian was 91.3%; with OVCAR-4 ovarian, 88%; in the experiment on SK-OV-3 ovarian, 92.5%; in the experiment with IGROV1 ovarian it was 64.3%; in the experiment with OVCAR-3 ovarian, 89.4%; in the experiment on HS 578T breast it was 94.8%. In the experiment with NCI/ADR-RES ovarian, the growth was 97.6%.
On to `COc1cc(-c2nc(SC(C)C)nc(Nc3cccc(C)c3)c2C#N)cc(OC)c1OC`, for which the growth in the experiment on SK-MEL-2 melanoma is 118%; with EKVX NSCLC, 109%; in the experiment on SN12C renal, 102%; in the experiment on UO-31 renal, 84.8%; in the experiment with ACHN renal, 103%; in the experiment with CAKI-1 renal, 94.5%. In addition, the growth in the experiment with CCRF-CEM leukemia is 104%; with MOLT-4 leukemia, 93.5%; with SR leukemia it was 95%; with OVCAR-8 ovarian it was 93.5%; in the experiment with OVCAR-5 ovarian, 107%; in the experiment on OVCAR-4 ovarian, 107%. For the same compound, the growth was 103% in the experiment with IGROV1 ovarian, 115% with OVCAR-3 ovarian, 104% in the experiment on HS 578T breast and 105% with NCI/ADR-RES ovarian.
On to `CCCN1CCN(c2ccc3nc(-c4ccc5nc(-c6ccc(C(F)(F)F)cc6)[nH]c5c4)[nH]c3c2)CC1`, for which the growth in the experiment on SK-MEL-2 melanoma was 7.45% (active); with EKVX NSCLC, -34.3% (active); in the experiment with SN12C renal, -69.2% (active); with UO-31 renal, 79.7%; in the experiment with TK-10 renal it was -13% (active); in the experiment on ACHN renal it was -99.9% (active). The growth in the experiment on CAKI-1 renal is 59%; with CCRF-CEM leukemia, -21.1% (active); in the experiment with SR leukemia, -35.5% (active); with RPMI-8226 leukemia, -29.9% (active); in the experiment with OVCAR-8 ovarian it was -38% (active); in the experiment on OVCAR-4 ovarian, -82.5% (active). Moreover, the growth with IGROV1 ovarian was -83.5% (active); in the experiment with OVCAR-3 ovarian it was -96.9% (active); with HS 578T breast, 4.6% (active); in the experiment on NCI/ADR-RES ovarian, 74%.
With `CCOC(=O)c1c(-c2cc(OC)c(OC)c(OC)c2)csc1N`, the growth in the experiment on SK-MEL-2 melanoma was 101%; with EKVX NSCLC, 110%; in the experiment with SN12C renal, 105%; in the experiment on UO-31 renal, 75.9%; in the experiment on TK-10 renal, 93.3%; in the experiment on CAKI-1 renal it was 68.1%. The growth in the experiment on A498 renal was 101%; with CCRF-CEM leukemia, 83.7%; in the experiment with MOLT-4 leukemia, 92.3%; in the experiment on SR leukemia it was 27.2%; with RPMI-8226 leukemia it was 90.3%; in the experiment with OVCAR-8 ovarian, 106%. Besides, the growth with OVCAR-5 ovarian was 101%; with OVCAR-4 ovarian, 118%; in the experiment on SK-OV-3 ovarian it was 90.9%; in the experiment with IGROV1 ovarian it was 84.3%; in the experiment on OVCAR-3 ovarian it was 96.4%; in the experiment on HS 578T breast, 104%. Moreover, the growth with NCI/ADR-RES ovarian was 83.8%.
With `NS(=O)(=O)c1cc(Br)c2c(c1)S(=O)(=O)NCN2`, the growth was 102% in the experiment with SK-MEL-2 melanoma; 120% in the experiment on EKVX NSCLC; 104% in the experiment with SN12C renal; 96.7% with UO-31 renal; 110% in the experiment on TK-10 renal; 94.9% in the experiment on CAKI-1 renal. The growth was 115% with A498 renal; 99.7% with CCRF-CEM leukemia; 87.5% with MOLT-4 leukemia; 88% with SR leukemia; 106% with RPMI-8226 leukemia; 103% in the experiment on OVCAR-8 ovarian. Further, the growth in the experiment on OVCAR-5 ovarian was 112%; with OVCAR-4 ovarian it was 120%; with SK-OV-3 ovarian, 115%; in the experiment with IGROV1 ovarian it was 115%; in the experiment with OVCAR-3 ovarian, 99.3%; in the experiment on HS 578T breast it was 110%. The growth with NCI/ADR-RES ovarian was 135%.
Turning to `O=c1[nH]c(=O)n(Cc2ccc(F)cc2)cc1F`, the growth with SK-MEL-2 melanoma is 111% [50 µM]; with EKVX NSCLC it was 105% [50 µM]; in the experiment on SN12C renal, 99.8% [50 µM]; in the experiment on UO-31 renal, 89.4% [50 µM]; in the experiment with ACHN renal, 105% [50 µM]; with CAKI-1 renal, 95.3% [50 µM]. Moreover, the growth in the experiment with A498 renal is 92.1% [50 µM]; with CCRF-CEM leukemia, 104% [50 µM]; in the experiment with MOLT-4 leukemia, 96% [50 µM]; in the experiment on OVCAR-8 ovarian, 94.2% [50 µM]; with OVCAR-5 ovarian it was 104% [50 µM]; with OVCAR-4 ovarian it was 108% [50 µM]. Besides, the growth in the experiment on IGROV1 ovarian is 108% [50 µM]; with OVCAR-3 ovarian it was 116% [50 µM]; in the experiment with HS 578T breast it was 104% [50 µM]; in the experiment on NCI/ADR-RES ovarian, 113% [50 µM].
`c1ccc2cc(Cn3c(-c4ccc5ccccc5c4)[n+](Cc4ccc5ccccc5c4)c4ccccc43)ccc2c1`: the growth in the experiment on SK-MEL-2 melanoma is -67.7% (active); in the experiment with EKVX NSCLC, -11.7% (active); with SN12C renal it was -88.2% (active); with UO-31 renal, -77.1% (active); with ACHN renal, -51.5% (active); in the experiment with CAKI-1 renal, -67.3% (active). In addition, the growth was -64% (active) in the experiment with A498 renal; -4.24% (active) with CCRF-CEM leukemia; -35.4% (active) with MOLT-4 leukemia; -27.8% (active) in the experiment on SR leukemia; -62.9% (active) in the experiment on OVCAR-8 ovarian; -12.2% (active) in the experiment with OVCAR-5 ovarian. Besides, the growth in the experiment with OVCAR-4 ovarian was -17.2% (active); in the experiment on IGROV1 ovarian, -74% (active); in the experiment on OVCAR-3 ovarian it was -96% (active); in the experiment with HS 578T breast, -58.9% (active); with NCI/ADR-RES ovarian, 31.2%.
Consider `O=C(CCCCCCC(=O)Nc1ccc2c(c1)/C(=C/c1ccc[nH]1)C(=O)N2)NO`, for which the growth is 37% in the experiment on SK-MEL-2 melanoma; 12.2% in the experiment on SN12C renal; 6.77% (active) with UO-31 renal; 5.62% (active) in the experiment on TK-10 renal; 4.49% (active) with ACHN renal; 2.67% (active) with CAKI-1 renal. Further, the growth in the experiment on A498 renal is -59.3% (active); in the experiment with CCRF-CEM leukemia, 6.86% (active); in the experiment with MOLT-4 leukemia, 4.16% (active); in the experiment with SR leukemia, 4.1% (active); with RPMI-8226 leukemia, -19.5% (active); with OVCAR-8 ovarian it was 11.2%. For the same compound, the growth in the experiment with OVCAR-5 ovarian was 0.698% (active); in the experiment with OVCAR-4 ovarian, 23.7%; in the experiment with SK-OV-3 ovarian it was 12.2%; in the experiment with IGROV1 ovarian, -4.96% (active); with OVCAR-3 ovarian, -57.8% (active); in the experiment on HS 578T breast, 9.71% (active).
